H9c2 TAG inh: inhibitors of triacylglycerol accumulation, primary screen, cell-based, uHTS, fluorescence, H9c2; H9c2 cells, Nile Red lipid (TAG) fluorescence; cells loaded with 200 µM oleic acid; inhibition, % at 12.5 µM; 230,000 compounds, 0.66% hits; AID 651582, 2012;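 active = pattern-corrected inhibition of lipid staining of at least 50% with the nuclear-stain viability signal not falling by more than 50%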;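 also: 0% = DMSO wells and 100% = triacsin C control wells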
CHT allo act: CHT positive allosteric modulators, primary screen, cell-based, membrane potential dye, choline EC20. CHT-expressing cells; stronger effect = higher value; LV-AA mutant CHT in HEK293 cells. B-score at 10 µM. 310,000 compounds, 0.49% hits;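 active = initial fluorescence not abnormally high and integrated response B-score, plate-corrected, over 3 SD above library mean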
Target sequence (Q9GZV3 whole entry, looked up): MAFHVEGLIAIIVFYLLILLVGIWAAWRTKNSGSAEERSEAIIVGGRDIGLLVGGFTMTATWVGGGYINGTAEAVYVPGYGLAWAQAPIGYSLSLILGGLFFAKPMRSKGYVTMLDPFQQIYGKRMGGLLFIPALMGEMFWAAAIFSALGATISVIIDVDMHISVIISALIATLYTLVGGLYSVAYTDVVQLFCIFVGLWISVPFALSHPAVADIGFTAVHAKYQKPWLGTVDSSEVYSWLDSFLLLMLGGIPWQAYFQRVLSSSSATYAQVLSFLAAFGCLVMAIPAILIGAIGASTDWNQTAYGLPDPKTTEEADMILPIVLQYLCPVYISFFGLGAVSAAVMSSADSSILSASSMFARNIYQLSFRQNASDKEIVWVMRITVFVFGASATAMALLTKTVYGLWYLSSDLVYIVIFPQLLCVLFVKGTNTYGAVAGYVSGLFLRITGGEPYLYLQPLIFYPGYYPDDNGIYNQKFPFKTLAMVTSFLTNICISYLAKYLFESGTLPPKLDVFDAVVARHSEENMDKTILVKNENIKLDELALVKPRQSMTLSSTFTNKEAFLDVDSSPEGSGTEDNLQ
CHT inh: inhibitors of human choline transporter CHT | CHT-expressing cells, membrane potential dye, choline response; stronger effect = lower value | B-score at 10 µM | High affinity choline transporter 1 (Homo sapiens), Q9GZV3 | 310,000 compounds, 0.86% hits;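 active = B-score over 3 SD under the library average, and starting fluorescence ratio not unusually high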;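 also: choline stimulus applied at its EC90 after an EC20 pre-addition; B-score computed on integrated fluorescence ratio after choline addition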
Kir21 block: inhibitors of mouse Kir2.1 inward-rectifier potassium channel | HEK293-Kir2.1, FluxOR thallium flux fluorescence; stronger effect = lower value | B-score at 10 µM | AID 1672, 2009 | 310,000 compounds, 0.85% hits | Inward rectifier potassium channel 2 (Mus musculus), P35561;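 active = fluorescence ratio B-score at or below minus 3 SD of library scores, with starting-brightness B-score within 2 SD, cut at about -4.2 in these data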;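 also: channel flux triggered by added potassium and thallium sulfate stimulus; B-score of peak minus minimum fluorescence over baseline after thallium stimulus; more negative B-score means stronger Kir2.1 block with less thallium influx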
CHT activ conf: CHT activators, confirmation, cell-based, membrane potential dye, duplicate | 2,500 compounds, 91% hits | shares compounds with CHT allo act | CHT-expressing cells, membrane potential dye fluorescence (FDSS); % of choline EC20–EC90 response window; HEK293 expressing CHT LV-AA mutant; choline added at its EC20 | activation, % at 10 µM;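 active = primary screen active, with duplicate mean activation above negative control mean plus 3 SD, cut at about 11% in these data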
HEK293 MP dye: membrane potential response in parental HEK293 cells, counter-screen for CHT activator project, cell-based, membrane potential dye; shares compounds with CHT allo act; membrane potential dye fluorescence (FDSS); measured after EC20 choline addition; ratio readout change at 10 µM, hits read low; 2,500 compounds, 62% hits; AID 623908, 2012;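 active = duplicate-averaged ratio beyond 3 SD from buffer wells, up or down, though filed actives are nearly all decreases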
* hit, by the source's call; ! = a repeat was not active. Compounds with a hit are over-represented: about 2% of the library has one in this group of screens.

How did CC[n+]1ccc(C)c2cc(P(=O)(c3ccccc3)c3ccccc3)ccc21 do in these assays?
H9c2 TAG inh: 2; CHT allo act: 7.8*; CHT inh: inactive; Kir21 block: 0.02; CHT activ conf: 58*; HEK293 MP dye: -42*

What do the screens show for `Cc1ccc([N+](=O)[O-])c(C(=O)N/N=C/c2cccnc2)c1`?
H9c2 TAG inh: -1; CHT allo act: inactive; CHT inh: inactive; Kir21 block: 1.4; CHT activ conf: 61*; HEK293 MP dye: -41*

What do the screens show for `C=CCn1c(SCC(=O)O)nnc1-c1cccc(Cl)c1`?
H9c2 TAG inh: -10; CHT allo act: 6.6*; CHT inh: inactive; Kir21 block: 0.75; CHT activ conf: -1; HEK293 MP dye: inactive

How did CC(C)(C)c1nnc(NC(=O)Cc2ccc(Br)cc2)s1 do in these assays?
CHT allo act: inactive; CHT inh: inactive; Kir21 block: -0.82

How did CCOc1ccc(Nc2nc(NCC3CCCO3)c3ccccc3n2)cc1 (configuration not stated) do in these assays?
H9c2 TAG inh: 7; CHT allo act: inactive; CHT inh: inactive; Kir21 block: -7.1*; CHT activ conf: 23*; HEK293 MP dye: -31*

Results for CC(C)CC(COCc1ccc([N+](=O)[O-])cc1)N1CCN(C(=O)c2ccc(C(F)(F)F)cc2)CCC1=O (configuration not stated) ?
H9c2 TAG inh: 13; CHT allo act: inactive; CHT inh: inactive; Kir21 block: -0.38; CHT activ conf: 29*; HEK293 MP dye: inactive

How did Cc1nc2c(C)[n+](CC(=O)c3ccccc3)ccc2n1C do in these assays?
H9c2 TAG inh: -7; CHT allo act: inactive; CHT inh: inactive; Kir21 block: 0.41; CHT activ conf: 44*; HEK293 MP dye: -38*

How did Cc1ccc(C(=O)CCC(=O)OC(C)C(=O)NC2CCCCC2C)cc1 (configuration not stated) do in these assays?
H9c2 TAG inh: 0

Results for O=P(c1ccccc1)(c1ccccc1)C(c1ccccn1)P(=O)(c1ccccc1)c1ccccc1 ?
H9c2 TAG inh: -13; CHT allo act: 8.5*; CHT inh: inactive; Kir21 block: -0.5; CHT activ conf: 34*; HEK293 MP dye: inactive

How did C=CCn1c(SCc2nc3ccccc3c(=O)[nH]2)nc2scc(C3CC3)c2c1=O do in these assays?
H9c2 TAG inh: -16; CHT allo act: inactive; CHT inh: inactive; Kir21 block: -1.2

How did Cc1nn2c(NCCCN(C)C)c3c(nc2c1-c1ccccc1)CCC3 do in these assays?
CHT allo act: 8.2*; CHT inh: inactive; Kir21 block: -1.5; CHT activ conf: 45*; HEK293 MP dye: -57*

What do the screens show for `CCOc1ccc(S(=O)(=O)N(C)CC(=O)N2CCCC2)cc1`?
H9c2 TAG inh: -6; CHT allo act: inactive; CHT inh: inactive; Kir21 block: 0.89

Results for Cc1cccc(C(=O)O[C@H]2[C@H](Cc3ccccc3)NS(=O)(=O)[C@H]3CC4C=C[C@]23O4)c1 ?
H9c2 TAG inh: 1

What do the screens show for `CCN1CCN(Cc2cc(=O)oc3ccc(C)cc23)CC1`?
H9c2 TAG inh: 6; CHT allo act: inactive; CHT inh: inactive; Kir21 block: -0.61; CHT activ conf: 44*; HEK293 MP dye: -46*

How did CCN(Cc1ccncc1)Cc1cn(C)nc1-c1ccc(Oc2ccccc2)cc1 do in these assays?
H9c2 TAG inh: -7; CHT allo act: inactive; CHT inh: inactive; Kir21 block: -1.4; CHT activ conf: 19*; HEK293 MP dye: inactive

What do the screens show for `COc1cccc(NC(=O)C(C)N2C(=O)c3ccccc3S2(=O)=O)c1` (configuration not stated)?
H9c2 TAG inh: 0; CHT allo act: inactive; CHT inh: inactive; Kir21 block: 0

How did CN1CCN(CC(=O)Nc2cc(N(C)C)nc3ccccc23)CC1 do in these assays?
H9c2 TAG inh: 16; CHT allo act: inactive; CHT inh: inactive; Kir21 block: -1.4; CHT activ conf: 38*; HEK293 MP dye: -40*

What do the screens show for `CN(C)CCN(Cc1ccco1)C(=O)c1cc2c(Cl)nc3ccccc3c2s1`?
H9c2 TAG inh: 1; CHT allo act: inactive; CHT inh: inactive; Kir21 block: -0.05

Results for CCOC(=O)c1c(NC(=O)CSc2ncn[nH]2)sc(C(=O)N(C)C)c1C ?
H9c2 TAG inh: 4; CHT allo act: inactive; CHT inh: inactive; Kir21 block: 2.1

Results for Cc1ccc2c(c1)C(c1ccc(O)cc1)(c1ccc(O)cc1)C(=O)N2C ?
H9c2 TAG inh: -12; CHT allo act: 6.4*; CHT inh: inactive; Kir21 block: -0.84; CHT activ conf: 1; HEK293 MP dye: inactive

What do the screens show for `COc1ccc(-n2cc(-c3ccccc3)[n+]3c2CCCCC3)cc1`?
H9c2 TAG inh: -25; CHT allo act: 6.5*; CHT inh: inactive; Kir21 block: -0.26; CHT activ conf: 55*; HEK293 MP dye: inactive

What do the screens show for `CCOC(=O)c1c[nH]c2c(Cl)c(Cl)ccc2c1=O`?
H9c2 TAG inh: -11; CHT allo act: inactive; CHT inh: inactive; Kir21 block: 0.4; CHT activ conf: 39*; HEK293 MP dye: -37*

What do the screens show for `Cc1c(C(=O)CN2CCSCC2)c2ccccc2n1C`?
H9c2 TAG inh: 7; CHT allo act: inactive; CHT inh: inactive; Kir21 block: 2.7

How did Brc1ccc2c(c1)OCCOCCOc1cc(Br)ccc1OCCOCCOCCO2 do in these assays?
CHT allo act: 14*; CHT inh: inactive; Kir21 block: -2; CHT activ conf: 57*; HEK293 MP dye: inactive

What do the screens show for `COc1ccccc1C(c1nnnn1Cc1ccco1)N1CCN(c2cccc(C)c2C)CC1` (configuration not stated)?
H9c2 TAG inh: 30; CHT allo act: inactive; CHT inh: inactive; Kir21 block: -0.94

Results for c1ccc2cc(CNCc3cccc4ccccc34)ccc2c1 ?
H9c2 TAG inh: 3; CHT allo act: inactive; CHT inh: inactive; Kir21 block: -0.08

How did CCc1nnc(NS(=O)(=O)c2ccc(Nc3ccc4nonc4c3[N+](=O)[O-])cc2)s1 do in these assays?
H9c2 TAG inh: 7; CHT allo act: inactive; CHT inh: inactive; Kir21 block: 1.2

Results for COc1ccc2[nH]c(=O)c(CN(C3CCCCC3)C(c3nnnn3Cc3ccco3)C(C)C)cc2c1 (configuration not stated) ?
H9c2 TAG inh: -1; CHT allo act: inactive; CHT inh: inactive; Kir21 block: -3

How did CCN(CC)Cc1cc(Nc2ccnc3cc(Cl)ccc23)ccc1O do in these assays?
H9c2 TAG inh: 1; CHT allo act: 7.5*!; CHT inh: inactive; Kir21 block: -2.5; CHT activ conf: 48*; HEK293 MP dye: -52*

Source: PubChem BioAssay
